Test results reported in PubChem BioAssay AID743279 (National Center for Advancing Translational Sciences (NCATS), 2014).
About 17,000 (4.7%) of roughly 360,000 compounds were called active. Inconclusive results (about 5%) are left out. Rule as the data show it: active = activity change below about -50%; inconclusive = mostly about -30% to -49%; inactive = weaker than that. This excerpt belongs to a sample that is enriched for actives.
% is scaled to controls: 0 for no effect and ±100 for the full control effect.

Test: qHTS for Inhibitors of Inflammasome Signaling: IL-1-beta AlphaLISA Primary Screen
Conditions: THP-1 LPS/ATP IL-1B secretion, 16 h; at 57.5 µM, hits give low values
Excerpt: Inflammasomes are a set of intracellular multi-protein complexes that enable autocatalytic activation of inflammatory caspases and drive the innate immune response to counter harmful agents. […] A qHTS assay, based on AlphaLISA technology, was developed to screen the Molecular Libraries Small Molecule Repository (MLSMR) to look for novel inflammasome inhibitors. The assay detects IL-1B using AlphaLISA anti-IL-1B acceptor and donor beads. A decreased emission signal, indicating reduced IL-1B secretion, is the desired outcome for this assay. NIH Chemical Genomics Center [NCGC] NIH Molecular Libraries Probe Centers Network [MLPCN] MLPCN Grant: MH095513 Assay Provider: Shyam Biswal Ph.D., Johns Hopkins University Immunity. 2012 Jul 27;37(1):85-95. PMID: 22819042 [2] Curr Pharm Des. 2012;18(16):2320-8. PMID: 22390695
Three microliters containing 3000 THP-1 cells were dispensed into the wells of solid, white, tissue culture treated Greiner 1,536-well plates. Library compounds and positive control, Glyburide, were pin-transferred (23 nL) by a Kalypsys pin-tool equipped with a 1,536-pin array, resulting in final compound concentration ranges of 2.5 nM to 57.5 uM. After 1 hr of cell culture incubation (37 °C, 5% CO2), 1 microL of 1 microg/mL lipopolysaccharide (250 ng/mL, final) and 5 mM ATP (1.25 mM, final) were added to stimulate the cells. After 16 hr of cell culture incubation with the compounds, 1.5 uL of anti-IL-1B acceptor beads (6 ug/mL, final) and biotinylated antibody (0.6 nM, final) were added to the plate, followed by a 1 hr incubation at ambient temperature. To detect the secreted IL-1B, 1.5 uL of AlphaLISA SA-Donor beads (24 ug/mL, final) were added, followed by 30 min of incubation in the dark at ambient temperature. The AlphaLISA signal was read by a PerkinElmer EnVision plate reader with an ultrasensitive luminescence detector and 1536 Plate HTS AlphaScreen aperture (excitation of 680nm and emission of 615nm).
In the case of `CC1CCN(C(=O)c2ccc(CSc3ccc(Cl)cc3)cc2)CC1`, the activity change is reported as -51.2% (active).
In the case of `CCCCc1ccc(S(=O)(=O)NC(=O)C2(C)CCN2C(=O)c2ccccc2)cc1` (stereo not drawn), the activity change is reported as 48.7% (inactive).
With `O=C(NNc1c2ccccc2nc2ccccc12)c1cc2ccccc2cc1O` the activity change was -60.2% (active).
With `COc1ccc2c(CC(=O)OCC(=O)NC(N)=O)coc2c1` the activity change was 0% (inactive).
In the case of `CS(=O)(=O)N1CCCC(C(=O)Nc2ccccc2C(F)(F)F)C1` (stereo not drawn), the activity change is reported as 8.14% (inactive).
With `CCN(CC)C(=O)C1=C(C)N(Cc2ccc(OC)cc2)C(=O)C(CC(=O)NCc2ccco2)C1` (stereo not drawn) the activity change was -25.2% (inactive).
For `CC(C)C[C@H]1CNC(=O)C(=O)N1C[C@@H]1CCCN1C[C@H](Cc1ccccc1)N1C[C@H](CC(C)C)N(CC2CCCCCC2)C(=O)C1=O`, the activity change was 0% (inactive).
For `Cc1cccc(C)c1NC(=O)C(c1ccccc1)N1CC(=O)Nc2ccccc21` (stereo not drawn), the activity change was -11% (inactive).
For `CCOC(=O)C1=C(C)c2ccccc2OC1(C)C(=O)OCC` (stereo not drawn), the activity change was 41.5% (inactive).
For `CN(C(=O)CN1C(=O)S/C(=C\c2ccccc2F)C1=O)C1CCS(=O)(=O)C1` (stereo not drawn), the activity change was -16.9% (inactive).
In the case of `C#CCOc1ccccc1/C=C1/C(=O)ON=C1C`, the activity change is reported as -15% (inactive).
For `COC(=O)c1ccc2c(=O)n(CCN3CCOCC3)c(SCC(=O)Nc3cccc(OC)c3)nc2c1`, the activity change was -19.5% (inactive).
With `CN(C)C(=O)CCc1ccc2c3c([nH]c2c1)[C@]1(C)[C@@H](C(=O)N2CCCCC2)C[C@H](CC(=O)NCCC2=CCCCC2)C(=O)N1CC3` the activity change was -30% (inactive).
For `CCOC(=O)c1c(-c2ccccc2)oc2cc(Br)c(O)cc12`, the activity change was 0% (inactive).
For `COc1cc(C(=O)OCCCN2CCOCC2)cc(OC)c1OC`, the activity change was -2.32% (inactive).
With `CC(Nc1ccc([N+](=O)[O-])cc1[N+](=O)[O-])c1ccccc1` (stereo not drawn) the activity change was 5.52% (inactive).
In the case of `COc1ccc(OC)c(C(O)c2ncc(-c3cccc(C(F)(F)F)c3)[nH]2)c1` (stereo not drawn), the activity change is reported as 0% (inactive).
For `CCOc1ccc(C(C)=O)cc1COC(=O)c1cnc(Cl)c(Cl)c1`, the activity change was -108% (active).
For `O=c1cc(CN2CCCCCCC2)c2c(ccc3ccccc32)o1`, the activity change was 25.6% (inactive).
For `O=C(O)c1ccccc1Cc1ccc(F)c2ccccc12`, the activity change was 47.2% (inactive).
With `Cc1cc(=O)oc2cc(NC(=O)C3CC(=O)N(Cc4ccccc4)C3)ccc12` (stereo not drawn) the activity change was 0% (inactive).
With `CN(Cc1ccccc1)C(=O)CSc1nc2ccccc2[nH]1` the activity change was -8.05% (inactive).
For `COc1ccc(C(=O)OCC(=O)Nc2cccc(C(C)=O)c2)cc1OC`, the activity change was 20.1% (inactive).
For `COC(=O)c1ccc(COC(=O)c2cnc(Cl)c(Cl)c2)cc1`, the activity change was -13.4% (inactive).
In the case of `CCN(CC)c1ncnc2c1ncn2[C@H]1CN(Cc2cccs2)C[C@@H](CO)O1`, the activity change is reported as -12% (inactive).
With `O=C(CSc1ncn[nH]1)Nc1nc2c(F)c(F)c(F)cc2s1` the activity change was -7.33% (inactive).
For `CC(=O)Nc1cccc(-c2ccnc3c2CC(C)(C(=O)NCc2ccccc2)O3)c1` (stereo not drawn), the activity change was 92.1% (inactive).
In the case of `CN(C)S(=O)(=O)c1cccc(NC(=O)Cc2ccsc2)c1`, the activity change is reported as 19.3% (inactive).
In the case of `CC1C(C)N(C(=O)CCl)c2ccccc2N1C(=O)CCl` (stereo not drawn), the activity change is reported as -101% (active).
For `CN(C)c1ccc(C(CC(=O)O)C(=O)O)cc1` (stereo not drawn), the activity change was 15% (inactive).
With `Cc1ccc(COc2ccc(/C=N/NC(=O)CN3CCCCC3)cc2)cc1` the activity change was -51.4% (active).
For `COc1ccccc1CCNS(=O)(=O)c1cn(C)nc1C`, the activity change was -3.36% (inactive).
For `Cc1c(Cl)cccc1NC(=S)NCC(O)c1ccccc1` (stereo not drawn), the activity change was -6.92% (inactive).
In the case of `CC(C)(C)C(=O)NNC(=O)c1ccc(Oc2cc(Cl)cc(Cl)c2)o1`, the activity change is reported as 6.58% (inactive).
For `CCCCNC(=O)CN1C(=O)NC(Cc2ccccc2)(Cc2ccccc2)C1=O`, the activity change was 4.67% (inactive).
For `CCOC(=O)CSc1nc2ccc(C)cc2n2cnnc12`, the activity change was -55.9% (active).
For `CCOc1ccccc1NS(=O)(=O)c1c[nH]c(C(=O)OC)c1`, the activity change was 5.96% (inactive).
In the case of `CC1(C(=O)O)CCN1C(=O)/C=C/c1ccccc1` (stereo not drawn), the activity change is reported as 23.5% (inactive).
With `CC(=O)Nc1ccc(Nc2cc(C)nc(Nc3ccc(NC(C)=O)cc3)n2)cc1` the activity change was 0.0358% (inactive).
For `COC(=O)c1c(C)[nH]c(C(=O)/C=C/c2ccc(Cl)cc2)c1C`, the activity change was -3.64% (inactive).
In the case of `COc1ccc(CCNC(=S)N2CCN(S(=O)(=O)c3ccc(Cl)cc3)CC2)cc1`, the activity change is reported as 0% (inactive).
For `COc1ccc(OC)c(S(=O)(=O)n2c([N+](=O)[O-])cnc2C)c1`, the activity change was 0.96% (inactive).
With `CCOc1ccc(C(C)=O)cc1COC(=O)CN1C(=O)NC2(CCCC2)C1=O` the activity change was -1.02% (inactive).
In the case of `CCC(=O)Nc1ccc2c(c1)nc(CCN1CCN(c3ccccn3)CC1)n2C`, the activity change is reported as -3.98% (inactive).
With `CCOc1ccc(N(C(=O)c2snc(C(N)=O)c2N)C(C(=O)NCC2CCCO2)c2c[nH]c3ccccc23)cc1` (stereo not drawn) the activity change was -52.3% (active).
For `O=C(CCN1CCc2ccccc2C(O)(c2ccccc2)C1)c1ccc2c(c1)OCCO2` (stereo not drawn), the activity change was -101% (active).
For `COCCCNC(=O)CSc1nc2ccc(N3CCOCC3)cc2c(=O)n1CCc1ccccc1`, the activity change was -8.48% (inactive).
In the case of `CCC(C)C(CO)NC(=O)/C=C/[C@H]1O[C@@H](n2cnc3c(NC(=O)c4ccccc4)ncnc32)[C@H](O)[C@@H]1O` (stereo partly drawn), the activity change is reported as -22% (inactive).
In the case of `O=C(COC(=O)c1ccccc1NC(=O)c1ccco1)Nc1ccc2c(c1)OC(F)(F)O2`, the activity change is reported as 22.1% (inactive).
In the case of `COc1ccc(NC(=O)CN(C)C(=O)CNC(=O)C2CCCCC2)cc1`, the activity change is reported as “inactive”.
In the case of `Cc1noc(C)c1NC(=O)N(C)C[C@@H]1Oc2cc(Br)ccc2S(=O)(=O)N([C@@H](C)CO)C[C@H]1C`, the activity change is reported as -11.1% (inactive).
For `COC(=O)N(NC(=O)C(O)(C(C)C)C(C)C)c1ccccc1`, the activity change was 12.9% (inactive).
With `Cc1cc(C)c(S(=O)(=O)NN=C2c3ccccc3[C@H]3Cc4csc[n+]4[C@@H]23)c(C)c1` the activity change was -3.78% (inactive).
In the case of `O=C(C[C@H]1CC[C@@H](NC(=O)c2ccncc2)[C@@H](CO)O1)NCC1CC1`, the activity change is reported as 0.19% (inactive).
In the case of `O=C(CSc1nc2nccnc2c(=O)n1Cc1cccs1)Nc1ccccc1F`, the activity change is reported as 2.93% (inactive).
In the case of `FC(F)Oc1ccccc1NC(=S)Nc1cccc(Cl)c1Cl`, the activity change is reported as 23.7% (inactive).
For `NNC(=O)COc1ccc(C2SCCS2)cc1`, the activity change was 15.3% (inactive).
For `O=C(Nc1ccccc1Cl)/C(Cl)=C(\Cl)S(=O)c1ccccc1` (stereo not drawn), the activity change was -103% (active).
